The record followed here is the supplement of paper PMC12067093, “Discovery and optimisation of a covalent ligand for TRIM25 and its application to targeted protein ubiquitination” (Chemical Science, 2025).

Compound in the test: Cc1cc(ccc1-c1ccccc1)C(=O)N1CCCN(CC1)C(=O)CCl [compound 10]
The experiment in a line: probe-labelled cysteine peptide fold change vs DMSO (competition) (log2 fold change); higher = less target engagement (more negative = stronger competition). To be noted: THP-1, incubation time: 4 h.

About 21,000 targets were measured; listed, in parts, are those with the largest changes and a random draw of the rest.
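Note: competitive profiling in live THP-1 cells: cysteine peptides tagged with an iodoacetamide desthiobiotin (IA-DTB) probe, intensity after compound treatment relative to DMSO-treated cells.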

Sequence of UniProt O60231 (O60231 whole entry, looked up): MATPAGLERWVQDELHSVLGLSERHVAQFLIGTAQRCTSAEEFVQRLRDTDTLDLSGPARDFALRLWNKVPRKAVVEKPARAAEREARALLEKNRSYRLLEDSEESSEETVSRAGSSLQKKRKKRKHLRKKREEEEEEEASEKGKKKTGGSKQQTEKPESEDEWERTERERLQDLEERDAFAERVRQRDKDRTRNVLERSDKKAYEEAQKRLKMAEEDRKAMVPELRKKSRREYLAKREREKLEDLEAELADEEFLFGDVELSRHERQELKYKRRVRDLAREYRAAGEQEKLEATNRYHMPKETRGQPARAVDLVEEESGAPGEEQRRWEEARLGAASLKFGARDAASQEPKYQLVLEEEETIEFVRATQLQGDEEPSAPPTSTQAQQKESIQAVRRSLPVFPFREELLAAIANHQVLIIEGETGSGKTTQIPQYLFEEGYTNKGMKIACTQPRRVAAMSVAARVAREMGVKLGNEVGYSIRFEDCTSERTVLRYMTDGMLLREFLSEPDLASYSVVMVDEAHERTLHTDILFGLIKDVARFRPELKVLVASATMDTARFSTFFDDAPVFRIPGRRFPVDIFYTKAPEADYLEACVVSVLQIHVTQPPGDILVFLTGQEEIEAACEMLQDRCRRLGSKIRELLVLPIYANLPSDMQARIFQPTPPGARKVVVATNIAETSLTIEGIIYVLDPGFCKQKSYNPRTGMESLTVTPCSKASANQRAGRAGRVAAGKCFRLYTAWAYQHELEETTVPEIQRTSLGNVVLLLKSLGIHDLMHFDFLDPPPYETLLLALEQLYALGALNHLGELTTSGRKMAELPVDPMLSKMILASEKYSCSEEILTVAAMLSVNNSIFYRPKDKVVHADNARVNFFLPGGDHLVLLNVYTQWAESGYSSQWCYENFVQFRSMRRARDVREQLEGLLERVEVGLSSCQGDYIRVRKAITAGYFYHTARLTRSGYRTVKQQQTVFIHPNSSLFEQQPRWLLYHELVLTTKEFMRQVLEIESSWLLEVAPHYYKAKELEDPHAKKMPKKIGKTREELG
Sequence of UniProt Q7L1T6 (Q7L1T6 whole entry): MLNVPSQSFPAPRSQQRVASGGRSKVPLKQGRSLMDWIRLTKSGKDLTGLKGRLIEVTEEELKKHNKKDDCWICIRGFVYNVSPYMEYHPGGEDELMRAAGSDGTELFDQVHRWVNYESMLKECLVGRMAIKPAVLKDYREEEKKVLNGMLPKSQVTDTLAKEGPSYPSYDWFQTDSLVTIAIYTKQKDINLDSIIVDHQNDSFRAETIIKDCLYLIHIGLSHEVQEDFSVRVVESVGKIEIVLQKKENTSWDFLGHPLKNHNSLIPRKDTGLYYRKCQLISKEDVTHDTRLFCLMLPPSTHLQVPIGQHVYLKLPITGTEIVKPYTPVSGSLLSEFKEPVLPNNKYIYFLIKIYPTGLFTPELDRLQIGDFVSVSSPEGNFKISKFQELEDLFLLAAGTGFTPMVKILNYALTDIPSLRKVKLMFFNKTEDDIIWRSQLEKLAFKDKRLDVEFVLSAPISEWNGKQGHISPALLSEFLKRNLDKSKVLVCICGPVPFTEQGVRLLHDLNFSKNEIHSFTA
Sequence of UniProt Q9UK59 (Q9UK59 whole entry, looked up): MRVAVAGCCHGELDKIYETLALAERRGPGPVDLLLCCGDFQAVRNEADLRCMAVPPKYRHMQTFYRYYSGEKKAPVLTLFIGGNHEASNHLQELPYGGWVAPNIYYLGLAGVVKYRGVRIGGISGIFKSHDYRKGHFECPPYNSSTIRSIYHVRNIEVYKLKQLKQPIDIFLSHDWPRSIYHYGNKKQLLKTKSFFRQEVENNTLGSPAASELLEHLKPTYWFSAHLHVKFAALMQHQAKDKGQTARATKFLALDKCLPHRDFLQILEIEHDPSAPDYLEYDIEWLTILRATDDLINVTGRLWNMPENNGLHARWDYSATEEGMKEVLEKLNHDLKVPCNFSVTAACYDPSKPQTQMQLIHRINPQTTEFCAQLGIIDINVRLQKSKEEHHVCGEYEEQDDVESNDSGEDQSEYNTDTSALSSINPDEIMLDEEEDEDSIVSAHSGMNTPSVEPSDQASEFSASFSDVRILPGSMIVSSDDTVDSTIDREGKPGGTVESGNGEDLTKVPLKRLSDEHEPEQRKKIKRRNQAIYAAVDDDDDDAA
Sequence of UniProt Q9GZR7 (Q9GZR7 whole entry, looked up): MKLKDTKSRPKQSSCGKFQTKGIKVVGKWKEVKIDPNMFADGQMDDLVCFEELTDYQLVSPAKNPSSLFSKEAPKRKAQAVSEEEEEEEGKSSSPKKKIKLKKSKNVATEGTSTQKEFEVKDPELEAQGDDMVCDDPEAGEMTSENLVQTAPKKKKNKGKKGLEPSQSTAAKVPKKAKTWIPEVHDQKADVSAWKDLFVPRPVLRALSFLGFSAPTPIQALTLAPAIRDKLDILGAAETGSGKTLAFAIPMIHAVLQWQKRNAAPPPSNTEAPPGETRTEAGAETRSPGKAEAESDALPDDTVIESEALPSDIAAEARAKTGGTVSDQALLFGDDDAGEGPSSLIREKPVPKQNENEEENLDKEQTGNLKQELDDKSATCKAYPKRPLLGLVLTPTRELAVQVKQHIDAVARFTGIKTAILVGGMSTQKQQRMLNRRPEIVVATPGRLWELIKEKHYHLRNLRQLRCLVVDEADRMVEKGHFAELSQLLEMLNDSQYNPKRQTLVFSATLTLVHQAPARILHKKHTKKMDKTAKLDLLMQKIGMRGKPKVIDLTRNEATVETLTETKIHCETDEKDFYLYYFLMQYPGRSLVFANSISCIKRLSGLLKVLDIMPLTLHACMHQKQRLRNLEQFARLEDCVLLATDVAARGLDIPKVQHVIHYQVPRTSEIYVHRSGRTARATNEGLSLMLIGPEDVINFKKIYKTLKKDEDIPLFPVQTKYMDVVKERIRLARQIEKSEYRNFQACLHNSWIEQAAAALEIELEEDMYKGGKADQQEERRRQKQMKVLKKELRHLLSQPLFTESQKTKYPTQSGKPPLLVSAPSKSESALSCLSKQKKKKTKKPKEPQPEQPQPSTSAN
Sequence of UniProt P21291 (P21291 whole entry, looked up): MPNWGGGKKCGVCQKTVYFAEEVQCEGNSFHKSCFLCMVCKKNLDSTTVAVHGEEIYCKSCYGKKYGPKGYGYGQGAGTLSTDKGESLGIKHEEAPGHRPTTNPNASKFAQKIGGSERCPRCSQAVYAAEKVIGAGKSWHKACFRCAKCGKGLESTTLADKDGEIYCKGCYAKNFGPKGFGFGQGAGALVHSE
Sequence of UniProt Q9H4E7 (Q9H4E7 whole entry, looked up): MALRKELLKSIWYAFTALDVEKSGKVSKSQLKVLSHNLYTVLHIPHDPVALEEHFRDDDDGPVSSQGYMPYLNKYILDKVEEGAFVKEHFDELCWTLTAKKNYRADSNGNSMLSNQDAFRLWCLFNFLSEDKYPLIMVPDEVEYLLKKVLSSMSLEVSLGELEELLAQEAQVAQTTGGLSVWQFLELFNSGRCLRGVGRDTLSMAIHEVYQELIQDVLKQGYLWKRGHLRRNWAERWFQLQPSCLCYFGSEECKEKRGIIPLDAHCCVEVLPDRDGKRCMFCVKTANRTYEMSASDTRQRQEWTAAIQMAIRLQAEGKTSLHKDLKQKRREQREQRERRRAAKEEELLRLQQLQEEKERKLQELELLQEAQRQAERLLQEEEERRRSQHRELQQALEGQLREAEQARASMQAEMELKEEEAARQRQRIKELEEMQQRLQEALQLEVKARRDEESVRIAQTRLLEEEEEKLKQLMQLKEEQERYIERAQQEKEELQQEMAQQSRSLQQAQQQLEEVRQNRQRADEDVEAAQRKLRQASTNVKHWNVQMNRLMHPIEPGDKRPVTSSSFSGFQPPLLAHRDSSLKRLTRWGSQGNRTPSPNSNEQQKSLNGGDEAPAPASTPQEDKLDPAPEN
Sequence of UniProt P17844 (P17844 whole entry, looked up): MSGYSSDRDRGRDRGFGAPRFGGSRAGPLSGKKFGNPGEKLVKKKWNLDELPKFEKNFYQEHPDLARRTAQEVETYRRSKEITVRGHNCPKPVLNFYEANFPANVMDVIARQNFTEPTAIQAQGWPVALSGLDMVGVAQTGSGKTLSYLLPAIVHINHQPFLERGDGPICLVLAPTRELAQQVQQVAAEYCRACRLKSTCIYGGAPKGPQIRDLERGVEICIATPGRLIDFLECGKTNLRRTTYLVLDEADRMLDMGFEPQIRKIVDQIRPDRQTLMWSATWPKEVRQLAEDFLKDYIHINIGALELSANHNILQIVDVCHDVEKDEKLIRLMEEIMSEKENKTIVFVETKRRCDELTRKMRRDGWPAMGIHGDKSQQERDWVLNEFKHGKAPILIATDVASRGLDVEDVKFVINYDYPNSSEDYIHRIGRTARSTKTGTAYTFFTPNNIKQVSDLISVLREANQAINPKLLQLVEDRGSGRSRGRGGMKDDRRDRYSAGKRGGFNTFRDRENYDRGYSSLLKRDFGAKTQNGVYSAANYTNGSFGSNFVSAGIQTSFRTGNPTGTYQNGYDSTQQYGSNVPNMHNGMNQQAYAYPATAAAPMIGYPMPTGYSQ
Sequence of UniProt Q96BR5 (Q96BR5 whole entry, looked up): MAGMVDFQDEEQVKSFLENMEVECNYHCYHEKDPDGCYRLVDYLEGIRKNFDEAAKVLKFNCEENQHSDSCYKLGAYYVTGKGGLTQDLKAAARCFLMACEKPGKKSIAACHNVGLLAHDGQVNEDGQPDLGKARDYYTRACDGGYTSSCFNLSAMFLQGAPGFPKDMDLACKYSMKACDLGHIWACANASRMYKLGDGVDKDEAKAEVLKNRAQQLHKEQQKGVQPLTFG
Sequence of UniProt P08311 (P08311 whole entry, looked up): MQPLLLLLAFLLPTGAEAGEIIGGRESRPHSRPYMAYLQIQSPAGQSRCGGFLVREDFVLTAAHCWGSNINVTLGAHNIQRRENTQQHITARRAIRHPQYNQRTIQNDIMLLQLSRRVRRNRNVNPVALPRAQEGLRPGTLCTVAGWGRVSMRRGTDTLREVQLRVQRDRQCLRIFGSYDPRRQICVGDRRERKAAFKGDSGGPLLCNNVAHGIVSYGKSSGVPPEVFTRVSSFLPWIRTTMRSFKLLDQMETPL
Sequence of UniProt P50238 (P50238 whole entry, looked up): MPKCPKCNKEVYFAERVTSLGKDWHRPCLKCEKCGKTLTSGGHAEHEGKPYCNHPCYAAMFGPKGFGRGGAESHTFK

With “DHX9_Q08211_777_VRPGFCFHLCSR (UniProt Q08211)”, the “probe-labelled cysteine peptide fold change” value is, setting by setting: (10 µM) -0.231; (50 µM) -0.0284.

Regarding “DECR1_Q16698_86_GMTTLLSSLGAQCVIASR (UniProt Q16698)”, the “probe-labelled cysteine peptide fold change” value turned out to be 0.251 (10 µM) and 0.213 (50 µM).

Regarding “DDX5_P17844_170_TLSYLLPAIVHINHQPFLERGDGPICLVLAPTR (UniProt P17844)”, the “probe-labelled cysteine peptide fold change” value is, setting by setting: (10 µM) 0.236; (50 µM) 0.565.

On to “DCAF12L1_Q5VU92_150_LAQDQQGCGIHAIELNPSK (UniProt Q5VU92)”, for which the “probe-labelled cysteine peptide fold change” value by setting is: (10 µM) -0.214; (50 µM) -0.239.

In the case of “CTNNA1_P35221_461_MSASQLEALCPQVINAALALAAK (UniProt P35221)”, the “probe-labelled cysteine peptide fold change” value reads like this: (10 µM) 0.108; (50 µM) 0.332.

For “DDX10_Q13206_196_INNINILVCTPGR (UniProt Q13206)”, the “probe-labelled cysteine peptide fold change” value by setting is: (10 µM) 0.0926; (50 µM) 0.195.

As for “DHX16_O60231_932_VEVGLSSCQGDYIR (UniProt O60231)”, the “probe-labelled cysteine peptide fold change” value runs as follows: (10 µM) -0.184; (50 µM) 0.119.

Take “DGLUCY_Q7Z3D6-2_165_TTVPCVTHAGFCCPLVVTMRPIPK (UniProt Q7Z3D6)”: the “probe-labelled cysteine peptide fold change” value (10 µM) was found to be 0.017 and the “probe-labelled cysteine peptide fold change” value (50 µM) is -0.4.

“DIAPH3_Q9NSV4_663_IRPHEMTENCFWIK (UniProt Q9NSV4)”: the “probe-labelled cysteine peptide fold change” value runs as follows: (10 µM) -0.0626; (50 µM) -0.468.

With “DDX18_Q9NVP1_407_ANATVDGLEQGYVVCPSEK (UniProt Q9NVP1)”, the “probe-labelled cysteine peptide fold change” value is -0.401 (10 µM) and 0.698 (50 µM).

In the case of “COLGALT1_Q8NBJ5_283_QAEVQMYVCNK (UniProt Q8NBJ5)”, the “probe-labelled cysteine peptide fold change” value by setting is: (10 µM) 0.265; (50 µM) 0.751.

As for “DBR1_Q9UK59_347_VPCNFSVTAACYDPSKPQTQMQLIHR (UniProt Q9UK59)”, the “probe-labelled cysteine peptide fold change” value was -0.109 (10 µM) and -0.299 (50 µM).

As for “CTPS2_Q9NRF8_299_ICSIALVGK (UniProt Q9NRF8)”, the “probe-labelled cysteine peptide fold change” value was -0.0254 (10 µM) and 0.193 (50 µM).

In the case of “CTSG_P08311_142_AQEGLRPGTLCTVAGWGR (UniProt P08311)”, the “probe-labelled cysteine peptide fold change” value is, setting by setting: (10 µM) -0.0347; (50 µM) -0.0423.

Turning to “COPB1_P53618_248_CIYNLLQSSSPAVKYEAAGTLVTLSSAPTAIK (UniProt P53618)”, the “probe-labelled cysteine peptide fold change” value runs as follows: (10 µM) 0.0928; (50 µM) 0.0416.

“CTSH_P09668_272_TGIYSSTSCHK (UniProt P09668)”: the “probe-labelled cysteine peptide fold change” value by setting is: (10 µM) 0.176; (50 µM) -0.114.

As for “DCAF8_Q5TAQ9_256_FLPNSGDSTLAMCAR (UniProt Q5TAQ9)”, the “probe-labelled cysteine peptide fold change” value is, setting by setting: (10 µM) -0.0556; (50 µM) -0.22.

On to “CUL7_Q14999_952_CQQGGIDTR (UniProt Q14999)”, for which the “probe-labelled cysteine peptide fold change” value runs as follows: (10 µM) -0.417; (50 µM) -0.0198.

Take “DENND4A_Q7Z401_952_GSADCLPK (UniProt Q7Z401)”: the “probe-labelled cysteine peptide fold change” value was -0.312 (10 µM) and 0.101 (50 µM).

For “CPNE8_Q86YQ8_196_SNEDGSFTICHK (UniProt Q86YQ8)”, the “probe-labelled cysteine peptide fold change” value runs as follows: (10 µM) 0.205; (50 µM) 0.413.

Consider “DGLUCY_Q7Z3D6_316_GIGHLLCK (UniProt Q7Z3D6)”, for which the “probe-labelled cysteine peptide fold change” value reads like this: (10 µM) -0.0414; (50 µM) 0.0827.

In the case of “CTR9_Q6PD62_196_TNPGCPAEVR (UniProt Q6PD62)”, the “probe-labelled cysteine peptide fold change” value by setting is: (10 µM) -0.0165; (50 µM) -0.0939.

With “DDX17_Q92841_319_CTYLVLDEADRMLDMGFEPQIR (UniProt Q92841)”, the “probe-labelled cysteine peptide fold change” value reads like this: (10 µM) 0.023; (50 µM) -0.374.

On to “DHX9_Q08211_1099_LQISHEAAACITGLR (UniProt Q08211)”, for which the “probe-labelled cysteine peptide fold change” value reads like this: (10 µM) 0.136; (50 µM) 0.171.

“CRABP1_P29762_130_ELANDELILTFGADDVVCTR (UniProt P29762)”: the “probe-labelled cysteine peptide fold change” value reads like this: (10 µM) 0.082; (50 µM) 0.307.

“DIP2A_Q14689_6_GCPLEAAPLPAEVR (UniProt Q14689)”: the “probe-labelled cysteine peptide fold change” value (10 µM) is -0.41 and the “probe-labelled cysteine peptide fold change” value (50 µM) is -2.19.

Turning to “CTDP1_Q9Y5B0_277_ILSRDECIDPFSK (UniProt Q9Y5B0)”, the “probe-labelled cysteine peptide fold change” value (10 µM) is -0.0626 and the “probe-labelled cysteine peptide fold change” value (50 µM) was -0.31.

Take “COA7_Q96BR5_187_ACDLGHIWACANASR (UniProt Q96BR5)”: the “probe-labelled cysteine peptide fold change” value came to 0.0578 (10 µM) and 0.0556 (50 µM).

For “CRIP1_P50238_56_TLTSGGHAEHEGKPYCNHPCYAAMFGPK (UniProt P50238)”, the “probe-labelled cysteine peptide fold change” value is, setting by setting: (10 µM) -0.447; (50 µM) -1.41.

As to “DDX24_Q9GZR7_599_SLVFANSISCIK (UniProt Q9GZR7)”, the “probe-labelled cysteine peptide fold change” value was found to be 0.147 (10 µM) and 0.498 (50 µM).

“CYB5R4_Q7L1T6_278_CQLISK (UniProt Q7L1T6)”: the “probe-labelled cysteine peptide fold change” value is -0.0627 (10 µM) and -0.00326 (50 µM).

“DEF6_Q9H4E7_266_GIIPLDAHCCVEVLPDRDGKR (UniProt Q9H4E7)”: the “probe-labelled cysteine peptide fold change” value was 0.106 (10 µM) and -0.227 (50 µM).

Regarding CTSZ_Q9UBR2_179_ECHAIR (UniProt Q9UBR2), the “probe-labelled cysteine peptide fold change” value runs as follows: (10 µM) 0.892; (50 µM) 2.23.

As for “DENND4A_Q7Z401_35_PLEEEIHFNDACHK (UniProt Q7Z401)”, the “probe-labelled cysteine peptide fold change” value by setting is: (10 µM) -0.0984; (50 µM) -0.131.

For the target “CSRP1_P21291_167_GLESTTLADKDGEIYCK (UniProt P21291)”, the “probe-labelled cysteine peptide fold change” value is -0.0814 (10 µM) and -1.06 (50 µM).

Take “DDX52_Q9Y2R4_342_TGFRDQLASIFLACTSHK (UniProt Q9Y2R4)”: the “probe-labelled cysteine peptide fold change” value is 0.00973 (10 µM) and 0.189 (50 µM).

For “DLEC1_Q9Y238_256_LEDSCR (UniProt Q9Y238)”, the “probe-labelled cysteine peptide fold change” value runs as follows: (10 µM) 0.773; (50 µM) 1.66.

As for “DGKE_P52429_167_TVHDECMK (UniProt P52429)”, the “probe-labelled cysteine peptide fold change” value (10 µM) is -0.082 and the “probe-labelled cysteine peptide fold change” value (50 µM) is -0.168.

Turning to “CTU1_Q7Z7A3_144_SCCTFCGVLR (UniProt Q7Z7A3)”, the “probe-labelled cysteine peptide fold change” value runs as follows: (10 µM) -0.353; (50 µM) -1.17.
